# Test results published in PubChem BioAssay (NCI).
# The panel holds about 79,000 compounds, 15% with a hit somewhere; the sample as a whole holds those more often. A number with no mark means an inactive call. Rule as the data show it: active = growth inhibition above about 70%; inactive = the rest.
# Experiment: NCI Yeast Anticancer Drug Screen. Data for the rad50 strain (AID 155);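 also: 0% = growth of vehicle-only cultures of the same strain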
# Details: S. cerevisiae rad50 strain growth inhibition; at 50.0 µM; active compounds read high
# Procedure: Growth inhibition of yeast strains with defined genetic alterations is measured as a screen for potential anti-cancer activity. Selected strains with alterations in DNA damage repair or cell cycle control were exposed to compounds and growth inhibition was measured relative to vehicle treated controls. The strain used in this assay is rad50
row,Compound,growth inhibition [%]
1,Cc1cccc(C)c1NC(=S)/N=C\c1c(O)[nH]c(=O)[nH]c1=O,-67
2,CCOc1ccc(NC(=S)N2CCC(CCCC3CCN(C(=S)Nc4ccc(OCC)cc4)CC3)CC2)cc1,-6.6
3,CN1CCN(C(=S)S)CC1,0.3
4,COC(c1ccc2c(c1)OCO2)C(C)Br (stereo not given),7.45
5,CCNCC(C)(C)O,7.7
6,CCCCNC(=O)c1ccc(OCC)cc1,12.2
7,CSc1cnc2ccccc2n1,5.55
8,CC(C)C(=O)OCCOc1ccc(C(C)(C)C)cc1,6.35
9,Nc1ncnc2c1ncn2C1OC(CO)C2OC21 (stereo not given),-12.6
10,NC(=S)c1c(N)n(C2OC(CO)C(O)C2O)c2ncnc(N)c12 (stereo not given),7.2
11,Nc1ccc2c(c1)Cc1cc(N)c(N)cc1-2,10.8
12,Oc1cc(O)c2c(c1)O[C@H](c1ccc(O)c(O)c1)[C@@H](O)C2,0.9
13,CC1=CC(=Nc2ccc(N(C)C)cc2)C=C(C)C1=O,-14.5
14,CC(=O)[C@@]1(O)CC[C@H]2[C@@H]3CC[C@@H]4CC(=O)CC[C@]4(C)[C@H]3[C@@H](O)C[C@@]21C,-19.9
15,CN(C)c1ccc2c(N(C)C)cc(N(C)C)nc2c1,-14.8
16,COc1ccc(/C=N/NC(=O)COCC(=O)N/N=C/c2ccc(OC)cc2)cc1,-34.6
17,O=C(c1ccccc1O)N1CCCC1,19.6
18,CC(C)Sc1ncnc2nc[nH]c12,2.4
19,Cc1cc2c(C(C)C)c(O)c(O)c(C=Nc3ccccc3[N+](=O)[O-])c2c(O)c1-c1c(C)cc2c(C(C)C)c(O)c(O)c(C=Nc3ccccc3[N+](=O)[O-])c2c1O,-13.9
20,COC(CCCl)c1ccc(Cl)cc1 (stereo not given),4.7

row,Compound,growth inhibition [%]
1,CCOC(=O)/C(C#N)=C\c1c[nH]c2ccccc12,54.5
2,O=S(=O)(O)c1cccc2cccnc12,4.3
3,Cc1cc2nc(C)c(C)nc2cc1C,-20.5
4,Nc1ncnc(Nc2ccc(C(F)(F)F)cc2)n1,44
5,COc1cccc(C(=O)NNC(=O)c2cccc3ccccc23)c1,-47.2
6,O=c1nc(Nc2cccc(Cl)c2)oc2cc(Cl)oc(=O)c12,32.5
7,CN(C)Cc1ccccn1,1.1
8,O=C(CCCl)OCCOc1ccccc1,-9.85
9,CCC(=O)C1C(=O)c2ccccc2C1=O,20.9
10,CC(=O)CSc1ncnc2nc[nH]c12,0.1
11,CC(C)=CCC[C@@H](C)[C@H]1CC[C@@]2(C)C3=C(CC[C@]12C)[C@@]1(C)CC[C@H](O)C(C)(C)[C@@H]1CC3,12.7
12,CN=S(=O)(OCCCCCOS(=O)(=NC)c1ccc(C)cc1)c1ccc(C)cc1 (stereo not given),3.75
13,O=[N+]([O-])c1c(Cl)ncnc1Cl,-52.5
14,C1Cc2onc(-c3noc4c3CCC4)c2C1,-11.2
15,CCOC(=O)c1cc(C)[nH]c(=O)c1C#N,-12.2
16,CCN(CC)CCOC(=O)Nc1c(C(C)C)cccc1C(C)C,-2.7
17,O=C(CCl)Nc1ccccc1SCc1cc(Cl)cc2c1OCOC2,-5.7
18,O=C(O)c1ccc([N+](=O)[O-])cc1S(=O)(=O)O,-21.6
19,COc1cc(C(=O)N2CCN(c3ccccc3)CC2)c2ccccc2n1,-3.8
20,COc1cc(OC)c2cc(C(=O)c3ccc(C#N)cc3)c(=O)oc2c1,17
